In assay [1] the test system is Plasmodium falciparum Sir2 (PF13_0152, Sir2A). Put plainly: Plasmodium falciparum Sir2A binding compounds – biochemical, small-molecule microarray, 635 nm fluorescence, primary screen (AID 1098).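 Further: score merges spot fluorescence intensity with its signal-to-noise ratio.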 Conditions: fluorescence 635 nm, higher = more signal.
Assay [2] can be described thus: probe aDKK1 binding to arrayed compounds – biochemical, biotinylated probe, 635/667 nm fluorescence, primary screen (AID 1099).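 Further: score merges 667nm spot fluorescence with signal to noise across triplicate slides; reference of the scale not given here.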 Conditions: small-molecule microarray, higher = more signal.
Assay [3] is described as follows: probe aCHRDL2 binding to arrayed compounds – biochemical, biotinylated probe, 635/667 nm fluorescence, primary screen (AID 1100). To be noted: small-molecule microarray, higher = more signal.
A short description of assay [4]: change in splice reporter luminescence, either direction, cell-based, HEK293, spliceosome inhibition project, primary screen (AID 1101).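 Further: HEK293 cells carrying a splicing-competent luciferase reporter gene; test concentration not given here.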 Conditions: HEK293 splicing luciferase reporter, 24 h, higher = more signal, called active from +8 up or from −8 down. Background: In a reporter assay the amount or activity of a reporter protein is the signal.
Assay [5] concerns the target Fibroblast growth factor 10 (Homo sapiens) (UniProt O15520). Description: compounds binding fibroblast growth factor 10 – biochemical, small-molecule microarray, 635 nm fluorescence, primary screen (AID 1102). To be noted: FGF10 binding, fluorescence 635 nm, higher = more signal.
For assay [6], the system named is glycogen synthase kinase-3 (GSK3A per assay name; protocol says GSK3B). Put plainly: compounds binding glycogen synthase kinase-3 – biochemical, small-molecule microarray, 635 nm fluorescence, GSK3A, primary screen (AID 1103). Further: the record names both GSK3A and GSK3B. Conditions: fluorescence 635 nm, higher = more signal.
In assay [7] the target is Epidermal growth factor receptor (Homo sapiens) (UniProt P00533). Put plainly: compounds binding epidermal growth factor receptor – biochemical, small-molecule microarray, 635 nm fluorescence, primary screen (AID 1104).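 Further: score merges 667 nm emission intensity with spot signal to noise over triplicate slides.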 Conditions: EGFR binding, higher = more signal.
Sequence of Epidermal growth factor receptor (Homo sapiens) (P00533 whole entry, looked up): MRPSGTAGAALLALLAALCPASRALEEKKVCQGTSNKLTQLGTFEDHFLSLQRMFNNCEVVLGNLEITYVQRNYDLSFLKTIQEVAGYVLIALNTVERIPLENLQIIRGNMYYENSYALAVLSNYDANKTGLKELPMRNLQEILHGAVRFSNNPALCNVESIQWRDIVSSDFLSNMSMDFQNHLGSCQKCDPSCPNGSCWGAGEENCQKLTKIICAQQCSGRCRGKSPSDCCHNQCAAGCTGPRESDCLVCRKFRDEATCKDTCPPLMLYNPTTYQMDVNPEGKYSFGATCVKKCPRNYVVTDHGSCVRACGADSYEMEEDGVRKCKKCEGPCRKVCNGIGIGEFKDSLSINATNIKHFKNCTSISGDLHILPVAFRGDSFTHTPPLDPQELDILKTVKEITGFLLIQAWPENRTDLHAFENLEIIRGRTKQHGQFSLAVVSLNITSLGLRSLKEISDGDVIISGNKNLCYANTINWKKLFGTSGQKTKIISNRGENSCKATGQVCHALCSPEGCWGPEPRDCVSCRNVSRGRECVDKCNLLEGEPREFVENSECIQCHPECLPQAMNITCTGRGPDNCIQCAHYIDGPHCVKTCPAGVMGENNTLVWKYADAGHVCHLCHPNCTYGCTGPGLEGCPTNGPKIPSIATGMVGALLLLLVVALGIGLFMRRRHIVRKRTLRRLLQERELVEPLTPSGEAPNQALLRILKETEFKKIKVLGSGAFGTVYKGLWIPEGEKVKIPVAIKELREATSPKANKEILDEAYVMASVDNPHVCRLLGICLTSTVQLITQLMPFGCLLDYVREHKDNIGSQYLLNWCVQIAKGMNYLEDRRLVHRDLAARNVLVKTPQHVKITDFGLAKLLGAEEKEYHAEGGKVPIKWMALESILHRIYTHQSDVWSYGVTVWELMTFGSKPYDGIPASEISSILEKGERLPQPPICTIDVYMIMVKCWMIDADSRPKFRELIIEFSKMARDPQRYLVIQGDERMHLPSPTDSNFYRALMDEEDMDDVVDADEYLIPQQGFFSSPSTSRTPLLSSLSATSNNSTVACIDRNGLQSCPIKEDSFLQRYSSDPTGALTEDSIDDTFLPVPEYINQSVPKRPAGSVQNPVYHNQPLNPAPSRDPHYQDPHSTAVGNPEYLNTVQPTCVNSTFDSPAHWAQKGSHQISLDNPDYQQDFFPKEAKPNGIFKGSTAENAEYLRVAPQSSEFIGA
Assay [8] concerns the target Follistatin-related protein 3 (Homo sapiens) (UniProt O95633). Description: compounds binding follistatin-related protein 3 – biochemical, small-molecule microarray, 635 nm fluorescence, primary screen (AID 1105).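 Further: score merges emission near 667 nm and signal to noise per printed spot across three slides.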 To be noted: FSTL3 binding, higher = more signal.
Assay [9] has as its target Dickkopf-related protein 1 (Homo sapiens) (UniProt O94907). Put plainly: small molecules binding DKK1 protein – biochemical, small-molecule microarray, 635 nm fluorescence scan, primary screen (AID 1106).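 Further: score merges emission near 667 nm with signal to noise over three replicate slides.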 Conditions: higher = more signal.
For assay [10], the system named is Inhibin beta A chain (activin A). Put plainly: small molecules binding activin A – biochemical, small-molecule microarray, 635 nm fluorescence scan, primary screen (AID 1107).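 Further: mouse activin A protein probed at 4.33 µg/mL on printed slides; score merges bound-protein fluorescence near 667 nm with spot signal-to-noise.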 To be noted: INHBA, higher = more signal.

Active and inactive are the calls of the source.

Sequence of Follistatin-related protein 3 (Homo sapiens) (O95633 whole entry, looked up): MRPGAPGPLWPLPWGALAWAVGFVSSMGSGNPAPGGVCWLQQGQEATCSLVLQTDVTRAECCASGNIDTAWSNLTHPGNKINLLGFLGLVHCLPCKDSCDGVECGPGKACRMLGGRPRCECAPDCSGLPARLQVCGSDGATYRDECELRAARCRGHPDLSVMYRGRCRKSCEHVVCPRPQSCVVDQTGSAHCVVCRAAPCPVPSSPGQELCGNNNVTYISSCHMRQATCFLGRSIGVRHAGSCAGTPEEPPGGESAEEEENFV
Sequence of Dickkopf-related protein 1 (Homo sapiens) (O94907 whole entry, looked up): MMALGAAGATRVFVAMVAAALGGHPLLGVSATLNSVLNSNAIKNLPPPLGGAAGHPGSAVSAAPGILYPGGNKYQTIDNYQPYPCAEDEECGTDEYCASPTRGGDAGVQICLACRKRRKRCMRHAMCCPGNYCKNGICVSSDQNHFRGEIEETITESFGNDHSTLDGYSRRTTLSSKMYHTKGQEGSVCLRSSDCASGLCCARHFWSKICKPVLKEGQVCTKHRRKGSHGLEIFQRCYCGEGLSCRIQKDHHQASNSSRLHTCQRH
Sequence of Fibroblast growth factor 10 (Homo sapiens) (O15520 whole entry, looked up): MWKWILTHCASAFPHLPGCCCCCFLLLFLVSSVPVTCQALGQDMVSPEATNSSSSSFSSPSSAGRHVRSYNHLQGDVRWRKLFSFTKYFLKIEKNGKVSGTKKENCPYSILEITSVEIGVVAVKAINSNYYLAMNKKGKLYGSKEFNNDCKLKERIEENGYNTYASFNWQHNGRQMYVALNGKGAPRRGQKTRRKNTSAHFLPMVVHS

Turning to `CC(c1ccccc1)C(O)C1C=CC2C(=O)N(C)C(=O)C2N1NC(=O)OC(C)(C)C` (stereo not given), the composite z-score in [1] stood at 1.16; in assay [2], 0.354; in [3], 0.488; in [5] it was 1.02; in [6], 1.28; in [7], 0.469. In addition, the figures for the composite z-score in [8], in [9] and in [10] were 0.907, 0.237 and 0.633, respectively. The z-score in assay [4] was 1.18 (inactive).

For the compound `CCCC=C(CCC)[C@@H](NS(=O)(=O)c1ccc(Cl)cc1)c1ccc(C(=O)OC)cc1`, the composite z-score in assay [1] is 0.456; in assay [2], 0.113; in assay [3] it was -0.461; in [5], 0.401; in assay [6], 0.836; in [7], 0.228. Besides, the composite z-score in assay [8] was -0.445; in assay [9], 0.291; in assay [10] it was 0.28. The z-score in assay [4] was 0.184 (inactive).

For the compound `COCCOC(=O)N1C(=O)[C@@]2(c3cc(C#CC4(O)CCCCCC4)ccc31)[C@H](C(=O)Nc1nc3ccccc3s1)[C@H]1C(=O)O[C@H](c3ccccc3)[C@H](c3ccccc3)N1[C@@H]2c1ccccc1OCCO`, the composite z-score in assay [1] worked out at 1.07; in assay [2], 0.199; in assay [3] it was 0.365; in [5], 1.3; in [6], 1.29; in [7], 0.38. Further, the composite z-score in assay [8] is 1.05; in [9], 0.287; in assay [10], -0.0079. The z-score in [4] is -0.616 (inactive).

As to `COC(=O)C(CC#Cc1ccc2c(c1)[C@]1(C(=O)N2)[C@H](c2ccccc2OCCO)N2[C@H](c3ccccc3)[C@H](c3ccccc3)OC(=O)[C@H]2[C@@H]1C(=O)O)C(=O)OC`, the composite z-score in assay [1] was found to be 1.49; in assay [2], 0.666; in assay [3], 0.0004; in assay [5], 0.738; in assay [6] it was 0.93; in [7], 0.28. Further, the composite z-score in [8] came to 0.356; in assay [9] it was 0.278; in assay [10], 1.04. For the same compound, in [4], the z-score was -0.597 (inactive).

As to `COCCOC(=O)N1C(=O)[C@@]2(c3ccccc31)[C@H](C(=O)N1CCCCCCC1)[C@H]1C(=O)O[C@H](c3ccccc3)[C@H](c3ccccc3)N1[C@@H]2c1ccc(OCCO)cc1`, the composite z-score in assay [1] is 2.08; in [2], 3.12; in assay [3], 1.76; in assay [5], 1.69; in assay [6], 1.49; in assay [7], 2.05. The composite z-score in assay [8] was 1.79; in assay [9], 2.72; in assay [10] it was 1.77. For the same compound, in assay [4], the z-score was -0.69 (inactive).

For the compound `CC[C@@H]1C=C(C(=O)O)[C@H](c2cccc3ccccc23)N1S(=O)(=O)c1ccc(C)cc1`, the composite z-score worked out at 0.819 in [1]; 0.0149 in [2]; 0.0792 in assay [3]; 0.51 in assay [5]; 0.466 in assay [6]; 0.294 in assay [7]. Moreover, the composite z-score was 0.495 in [8], 0.153 in assay [9] and 1.02 in assay [10]. Also, the z-score in assay [4] is 0.756 (inactive).

Consider `COCCOC(=O)N1C(=O)[C@@]2(c3ccccc31)[C@H](C(N)=O)[C@H]1C(=O)O[C@H](c3ccccc3)[C@H](c3ccccc3)N1[C@@H]2c1ccc(O)cc1`, for which the composite z-score was 0.784 in assay [1]; -0.566 in [2]; 0.481 in assay [3]; 0.0392 in assay [5]; -0.0985 in assay [6]; -0.458 in assay [7]. Besides, the figures for the composite z-score in assay [8], in assay [9] and in assay [10] were 0.292, -0.0601 and 0.0565, respectively. In addition, the z-score in assay [4] is -0.726 (inactive).

As for `NC(=O)N1C(=O)C2C(C1=O)C1C=C(CCCO)C2C(C2CC2)N1Cc1cc2c(cc1Br)OCO2` (stereo not given), the composite z-score was -0.267 in assay [1]; -0.165 in assay [2]; 0.32 in assay [3]; -0.395 in assay [5]; -0.645 in [6]; -0.376 in [7]. In addition, the composite z-score in assay [8] was -0.252; in [9], -0.891; in assay [10], 0.943. For the same compound, the z-score in [4] was 0.901 (inactive).

As to `CN(C)CCCC[C@@H]1NC(=O)[C@H]2C[C@@H](C(=O)NCCCCCN)[C@@H](c3cccc(OCCO)c3)N2C1=O`, the composite z-score is 1.11 in [1]; 1.33 in assay [2]; 1.04 in assay [3]; 1.2 in assay [5]; 1.06 in assay [6]; 0.0076 in assay [7]. For the same compound, the composite z-score is 0.0876 in assay [8], 0.453 in assay [9] and 1.41 in assay [10]. The z-score in assay [4] is 0.0522 (inactive).

Regarding `C=CCC(OC(C)=O)[C@@H]1[C@@H](N(Cc2ccc(-c3cccc(C(F)(F)F)c3)o2)C(=O)c2cccc3ccccc23)c2cc(OCCCO)ccc2N1C(=O)Cc1ccc2ccccc2c1` (stereo not given in full), the composite z-score in assay [1] was 0.25; in assay [2], 0.102; in assay [3], 0.291; in [5] it was 0.0246; in assay [6], -1.07; in assay [7], -0.352. The composite z-score was 0.117 in assay [8], -0.282 in assay [9] and 0.95 in assay [10]. The z-score in assay [4] is -0.896 (inactive).

(Values after PubChem BioAssay.)
